The other results are listed elsewhere or left out. The rule behind the calls is not given here.
What follows are compounds tested against 5-hydroxytryptamine receptor 5A (Homo sapiens) (UniProt P47898) (assay: inverse agonism at human 5-HT5A receptor – cell-based, luminescence, confirmation (AID 504916;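 note: 0% = cells with DMSO and 100% = no cells with DMSO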)). Settings: HTR5A-expressing cells, at 9.3 µM, hits give high values.
Sequence of 5-hydroxytryptamine receptor 5A (Homo sapiens) (P47898 whole entry, looked up): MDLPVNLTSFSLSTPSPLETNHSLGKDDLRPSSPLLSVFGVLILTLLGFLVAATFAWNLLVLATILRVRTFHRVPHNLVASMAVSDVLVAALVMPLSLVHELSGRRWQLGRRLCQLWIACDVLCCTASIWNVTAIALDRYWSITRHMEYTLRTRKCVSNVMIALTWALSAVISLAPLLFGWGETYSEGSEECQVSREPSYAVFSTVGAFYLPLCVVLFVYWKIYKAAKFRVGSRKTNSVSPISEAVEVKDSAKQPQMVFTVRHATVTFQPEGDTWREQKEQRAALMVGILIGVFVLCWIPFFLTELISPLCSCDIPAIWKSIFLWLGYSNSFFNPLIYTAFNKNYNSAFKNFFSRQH

inhibition, inactive:
COc1ccc(-c2nnc(SC(C)C(=O)NC3CC3)o2)cc1 (configuration not stated) 1.03%
Cc1noc(C)c1COc1cccc(C(=O)Nc2cccnc2)c1 4.42%
CCCCCCCCc1c(O)nc(-n2[nH]c(C)c(CCO)c2=O)[nH]c1=O -15.1%
CCOC(=O)NC(=O)C(=CNc1cccc(OC)c1)C(=O)NC(=O)OCC -98.8%
Cc1cc(C)n(-c2ccc(Cl)c(C(=O)O)n2)n1 -6.82%
O=c1ccc2c(-c3ccccc3S(=O)(=O)O)c3ccc(O)c(O)c3oc-2c1O -16.7%
O=C(/C=C/c1ccc(Cl)c([N+](=O)[O-])c1)c1ccc(O)cc1 -8.27%
